From PubChem BioAssay (NCI)
Where “and” joins values, the source holds several entries; their conditions need not be identical. Equal values may be shown once. Compounds without any hit were thinned out: in the full panel of roughly 83,000, 20% have a hit.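 In brief: 96-well plates, 48 h treatment, single concentration, percent growth endpoint.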 Calls of active or inactive are those of the source. Rule for the calls: active = growth percent below 10; inactive = the rest.

How the values were obtained:
Experiment in all cases: NCI-60 one-dose screen, 48 h (100 = growth as untreated, 0 = no growth, -100 = all killed)
Conditions in all cases: 10 µM unless noted
NCI-H23 lung = test system: NCI-H23 lung
NCI-H226 lung = test system: NCI-H226 lung
NCI-H322M lung = test system: NCI-H322M lung
HOP-62 NSCLC = test system: HOP-62 NSCLC
NCI-H460 lung = test system: NCI-H460 lung
HOP-92 NSCLC = test system: HOP-92 NSCLC
NCI-H522 lung = test system: NCI-H522 lung
A549/ATCC NSCLC = test system: A549/ATCC NSCLC
786-0 renal = test system: 786-0 renal
COLO 205 colon = test system: COLO 205 colon
DU-145 prostate = test system: DU-145 prostate
K-562 leukemia = test system: K-562 leukemia
MALME-3M melanoma = test system: MALME-3M melanoma
MDA-MB-231 breast = test system: MDA-MB-231 breast
RXF 393 renal = test system: RXF 393 renal
SF-268 CNS = test system: SF-268 CNS
SF-295 CNS = test system: SF-295 CNS
SF-539 CNS = test system: SF-539 CNS
UACC-257 melanoma = test system: UACC-257 melanoma
M14 melanoma = test system: M14 melanoma

Measured: growth

O=c1oc2c(Br)cc(Br)cc2cc1-c1cc(-c2ccc(-c3cc(-c4cc5cc(Br)cc(Br)c5oc4=O)nc(-c4cc5cc(Br)cc(Br)c5oc4=O)c3)cc2)cc(-c2cc3cc(Br)cc(Br)c3oc2=O)n1
inactive: NCI-H23 lung 96.5% | NCI-H226 lung 102% | NCI-H322M lung 97.3% | HOP-62 NSCLC 104% | NCI-H460 lung 105% | HOP-92 NSCLC 108% | NCI-H522 lung 86.8% | A549/ATCC NSCLC 105% | 786-0 renal 111% | COLO 205 colon 110% | DU-145 prostate 112% | K-562 leukemia 97.9% | MALME-3M melanoma 92.6% | MDA-MB-231 breast 93.7% | RXF 393 renal 119% | SF-268 CNS 105% | SF-295 CNS 106% | SF-539 CNS 107% | UACC-257 melanoma 109% | M14 melanoma 107%

O=C1/C(=C/c2ccccc2[N+](=O)[O-])Cc2ccccc21
active: NCI-H522 lung -88.7% and -87.5% | RXF 393 renal -4.67% and -0.599%
-74.9% (active) and 18.5% (inactive): COLO 205 colon
-9.95% (active) and 31.3% (inactive): MDA-MB-231 breast
41.4% (inactive) and -6.77% (active): A549/ATCC NSCLC
10.5% (inactive) and 6.16% (active): K-562 leukemia
inactive: NCI-H23 lung 22.6% and 59.2% | NCI-H226 lung 19.4% | NCI-H322M lung 65.2% and 71.3% | HOP-62 NSCLC 57.6% and 32.8% | HOP-92 NSCLC 51.9% and 77.4% | 786-0 renal 45% and 26.5% | DU-145 prostate 32.7% and 41.5% | MALME-3M melanoma 23.7% and 60.2% | SF-268 CNS 66% and 42.8% | SF-295 CNS 23% and 28.3% | SF-539 CNS 24.2% and 34.3% | UACC-257 melanoma 64.4% and 71.8% | M14 melanoma 42.7% and 57.8%
7.04% (active) and 23.6% (inactive): NCI-H460 lung

COCCn1cc(-c2nc(-c3cn(CCOC)c4ncccc34)cs2)c2ccccc21
inactive: NCI-H23 lung 56.2% | NCI-H226 lung 87.3% | NCI-H322M lung 59.2% | HOP-62 NSCLC 67.8% | NCI-H460 lung 56.6% | HOP-92 NSCLC 66.4% | NCI-H522 lung 53.4% | A549/ATCC NSCLC 70.8% | 786-0 renal 82.9% | COLO 205 colon 18.8% | DU-145 prostate 97.1% | K-562 leukemia 119% | MALME-3M melanoma 88.6% | MDA-MB-231 breast 49% | RXF 393 renal 76.1% | SF-268 CNS 83.3% | SF-295 CNS 91.4% | SF-539 CNS 79.4% | UACC-257 melanoma 88% | M14 melanoma 99.9%

CN1CCN(Cc2ccc(NC(=O)c3nc4ccc5[nH]ncc5c4c4c3CCCC4)cc2C(F)(F)F)CC1
inactive: NCI-H226 lung 73.4% | NCI-H322M lung 19%
active: NCI-H23 lung -21.9% | HOP-62 NSCLC -75.9% | NCI-H460 lung -58.6% | HOP-92 NSCLC -79.9% | NCI-H522 lung -70.7% | A549/ATCC NSCLC -83.1% | 786-0 renal -85.4% | COLO 205 colon -86.8% | DU-145 prostate -73.1% | K-562 leukemia -48.4% | MALME-3M melanoma -75.7% | MDA-MB-231 breast -81.2% | RXF 393 renal -97.1% | SF-268 CNS -75.7% | SF-295 CNS -67.7% | SF-539 CNS -89.3% | UACC-257 melanoma -80.3% | M14 melanoma -64.1%

CONC1=Nc2cc(NC(N)=NCc3ccccc3)c(N(C)C3CCCCC3)cc2OC1
inactive: NCI-H23 lung 68.3% | NCI-H226 lung 67.3% | NCI-H322M lung 87% | HOP-62 NSCLC 82.3% | NCI-H460 lung 59.7% | HOP-92 NSCLC 35.4% | NCI-H522 lung 59.3% | A549/ATCC NSCLC 78.7% | 786-0 renal 71.2% | DU-145 prostate 72.6% | K-562 leukemia 23.6% | MALME-3M melanoma 78.6% | MDA-MB-231 breast 25.5% | RXF 393 renal 41.2% | SF-268 CNS 68.1% | SF-295 CNS 83.3% | SF-539 CNS 75.9% | UACC-257 melanoma 89.5% | M14 melanoma 78.1%
active: COLO 205 colon -36.1%

COCCn1cc(-c2csc(-c3cn(C)c4ccc(F)cc34)n2)c2cccnc21
active: K-562 leukemia 2.01%
inactive: NCI-H23 lung 76.3% | NCI-H226 lung 83% | NCI-H322M lung 75.7% | HOP-62 NSCLC 93.2% | NCI-H460 lung 51.6% | HOP-92 NSCLC 64.7% | NCI-H522 lung 30.8% | A549/ATCC NSCLC 60.6% | 786-0 renal 62% | COLO 205 colon 61.6% | DU-145 prostate 69.9% | MALME-3M melanoma 84.8% | MDA-MB-231 breast 51.5% | RXF 393 renal 72.3% | SF-268 CNS 77.2% | SF-295 CNS 73.7% | SF-539 CNS 78.1% | UACC-257 melanoma 83.8% | M14 melanoma 50.5%

COc1ccc2c(c1)oc1c(C)c3c(c(C)c12)C(=O)N(Nc1ccccc1)C3=O
inactive: NCI-H23 lung 98.5% | NCI-H226 lung 106% | NCI-H322M lung 95.5% | HOP-62 NSCLC 88.9% | NCI-H460 lung 98.9% | HOP-92 NSCLC 100% | NCI-H522 lung 95.7% | A549/ATCC NSCLC 112% | 786-0 renal 92.8% | COLO 205 colon 94% | DU-145 prostate 97.4% | K-562 leukemia 101% | MALME-3M melanoma 99.5% | MDA-MB-231 breast 105% | RXF 393 renal 116% | SF-268 CNS 100% | SF-295 CNS 97.1% | SF-539 CNS 95.1% | UACC-257 melanoma 109% | M14 melanoma 95.3%

CCN1CCN(C(=O)[C@]23CC[C@@H](C)[C@H](C)[C@@H]2C2=CC[C@@H]4[C@@]5(C)CCC(=O)C(C)(C)[C@@H]5CC[C@@]4(C)[C@]2(C)CC3)CC1
inactive: NCI-H23 lung 21.4% | NCI-H226 lung 35.7% | NCI-H322M lung 10.2% | A549/ATCC NSCLC 19.9% | DU-145 prostate 41.5% | SF-268 CNS 39.7% | SF-295 CNS 24.8%
active: HOP-62 NSCLC 9.82% | NCI-H460 lung -55.1% | HOP-92 NSCLC -5.58% | NCI-H522 lung -53.4% | 786-0 renal -40.1% | COLO 205 colon -50.9% | K-562 leukemia 2.78% | MALME-3M melanoma -85.7% | MDA-MB-231 breast -28.6% | RXF 393 renal -6.14% | SF-539 CNS -79.8% | UACC-257 melanoma -23.9% | M14 melanoma -41.6%

COC(=O)/C=C1/SC(N2N=C(c3cccs3)CC2c2ccc(F)cc2)=NC1=O (stereo not given)
inactive: NCI-H23 lung 82.2% | NCI-H226 lung 84% | NCI-H322M lung 93% | HOP-62 NSCLC 85.2% | NCI-H460 lung 24.4% | HOP-92 NSCLC 77.1% | NCI-H522 lung 24.3% | A549/ATCC NSCLC 90.7% | 786-0 renal 85.3% | COLO 205 colon 21.8% | DU-145 prostate 31% | MALME-3M melanoma 79.7% | MDA-MB-231 breast 35% | RXF 393 renal 48.7% | SF-268 CNS 32.4% | SF-295 CNS 91.4% | SF-539 CNS 91.6% | UACC-257 melanoma 84.4% | M14 melanoma 50.8%
active: K-562 leukemia 5.16%

O=C(/C=C/c1ccc(F)cc1)Nc1ncc(Cc2ccc(F)cc2)s1
inactive: NCI-H23 lung 61.5% | NCI-H226 lung 70% | NCI-H322M lung 41.4% | HOP-62 NSCLC 39% | NCI-H460 lung 17% | HOP-92 NSCLC 71.5% | NCI-H522 lung 19.1% | A549/ATCC NSCLC 38.1% | 786-0 renal 46.7% | COLO 205 colon 23.8% | DU-145 prostate 33% | K-562 leukemia 14% | MALME-3M melanoma 41.5% | MDA-MB-231 breast 75.7% | RXF 393 renal 32.1% | SF-268 CNS 52.3% | SF-295 CNS 20.2% | SF-539 CNS 22% | UACC-257 melanoma 60.3% | M14 melanoma 19.9%

Clc1ccc(CNc2ccc3nc(CCC4CCCCC4)[nH]c3c2)cc1
inactive: NCI-H23 lung 66.4% | NCI-H226 lung 71.4% | NCI-H322M lung 87.9% | HOP-62 NSCLC 79% | NCI-H460 lung 60.6% | HOP-92 NSCLC 28.8% | NCI-H522 lung 54.8% | A549/ATCC NSCLC 59.8% | 786-0 renal 58.9% | DU-145 prostate 83.5% | MALME-3M melanoma 31.4% | MDA-MB-231 breast 62.8% | RXF 393 renal 52% | SF-268 CNS 79% | SF-295 CNS 73.4% | SF-539 CNS 69.6% | UACC-257 melanoma 71.4% | M14 melanoma 45%
active: COLO 205 colon -63.3% | K-562 leukemia 6.84%

N#C/C(=N\Nc1ccc(Cl)cc1)C(=O)Nc1cc(-c2ccccc2)nn1-c1ccccc1
inactive: NCI-H226 lung 51.5% | NCI-H322M lung 11.9% | HOP-62 NSCLC 61.4% | A549/ATCC NSCLC 33.8% | 786-0 renal 45.2% | COLO 205 colon 65.4% | DU-145 prostate 35% | K-562 leukemia 12.2% | MDA-MB-231 breast 24.3% | RXF 393 renal 47.1% | SF-268 CNS 19.9% | SF-539 CNS 52.3% | UACC-257 melanoma 13.2% | M14 melanoma 35.6%
active: NCI-H23 lung 1.09% | NCI-H460 lung 8.34% | HOP-92 NSCLC -23.4% | NCI-H522 lung 7.38% | MALME-3M melanoma 2.07% | SF-295 CNS 1.62%

CCOc1ccccc1NC(=O)c1cc2ccccc2cc1O
inactive: NCI-H23 lung 16.4% | NCI-H226 lung 71.8% | NCI-H322M lung 84.1% | HOP-62 NSCLC 98.4% | NCI-H460 lung 26.9% | NCI-H522 lung 12.9% | A549/ATCC NSCLC 36.8% | 786-0 renal 70.7% | COLO 205 colon 111% | DU-145 prostate 78.5% | K-562 leukemia 22.8% | MALME-3M melanoma 49.8% | MDA-MB-231 breast 54.9% | RXF 393 renal 63.2% | SF-268 CNS 80.6% | SF-295 CNS 106% | SF-539 CNS 84.6% | UACC-257 melanoma 54.2% | M14 melanoma 64.6%
active: HOP-92 NSCLC 5.82%
